From PubChem BioAssay come the findings set out here.

The target of the assay is Streptavidin (Streptomyces avidinii) (UniProt P22629). Nature of the assay: streptavidin binders on small-molecule microarray, primary screen, artefact control for SMM compound annotation, biophysical, 635/667 nm fluorescence (AID 1147).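 Also: signal reflects streptavidin binding to arrayed compounds as a control protein.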 The settings on record: streptavidin binding, higher = more signal.
Streptavidin (Streptomyces avidinii), sequence (P22629 whole entry, looked up): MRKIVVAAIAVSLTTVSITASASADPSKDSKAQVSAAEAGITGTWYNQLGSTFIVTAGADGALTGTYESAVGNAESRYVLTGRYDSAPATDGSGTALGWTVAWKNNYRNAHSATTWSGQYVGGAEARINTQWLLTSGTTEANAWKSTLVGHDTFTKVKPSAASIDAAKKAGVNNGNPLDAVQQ
For `CC(C)Cc1ccc(CN2CC[C@@H](NC(=O)Nc3ccccc3)C2)cc1`, the composite z-score was -0.0067.
With `CC(C)C[C@@H]1NC(=O)[C@@H]2C[C@H](C(=O)NCCCCN(C)C)[C@H](c3cccc(OCCO)c3)N2C1=O`, the composite z-score was -0.911.
In turn, `CC1CC/C=C\[C@H]2OC34C=CCN(C(C)C)C(=O)[C@H]3N(CCCCCCO)C(=O)[C@@H]4C2C(=O)O1` (stereo not given in full) came in with a composite z-score of -0.931.
For `COc1ccc(CCNC(=O)[C@@]2(Sc3ccc(C)cc3)CC(=O)N(C3Cc4ccccc4C3)[C@@H]2c2ccc(CO)cc2)cc1`, the composite z-score amounted to 1.03.
Regarding `COc1ccc(-c2nc(-c3ccccc3)c3c(c2C)CO[Si]3(C(C)C)C(C)C)cn1`, the composite z-score is 0.188.
`CCCC[C@@H]1C[C@H]1[C@@H](NC(=O)c1cccs1)c1ccc(C(F)(F)F)cc1` gave a composite z-score of 0.189.
For `CN1C(=O)C2C=CC(C(O)c3ccc(F)cc3)N(Nc3ccccc3)C2C1=O` (stereo not given), the composite z-score is 0.473.
For `OCC1CC(c2ccccc2)=NO1` (stereo not given) the value was 2.47.
Regarding `COC1OC[C@]2(C)[C@H]3C4=C(CN2C(=O)OC(C)(C)C)[C@H](C)C(CO)C(CO)C4CC[C@@H]13` (stereo not given in full), the composite z-score stood at 2.17.
`NCCCCCCNC(=O)[C@@H]1C[C@@H]2C(=O)N[C@@H](CCCCN)C(=O)N2[C@@H]1c1cccc(OCCO)c1`: the composite z-score came out at 0.125.
For `CCOC(=O)C1=C[C@@H](c2ccccc2)N(S(=O)(=O)c2ccc(C)cc2)[C@H]1c1ccccc1Cl` the value was 1.6.
`CCOc1cc(C(O)C2C=CC3C(=O)N(c4ccccc4)C(=O)C3N2Nc2ccc(C#N)cc2)ccc1O` (stereo not given): the composite z-score was 0.999.
For `CCCCCCCCCCC(O)C1C=CC2C(=O)N(C)C(=O)C2N1NC(=O)OC(C)(C)C` (stereo not given) the value was 0.548; for `NCCCCCNC(=O)[C@@H]1C[C@@H]2C(=O)NCC(=O)N2[C@@H]1c1cccc(OCCO)c1`, 0.519; for `[N-]=[N+]=NCc1ccccc1[C@H]1OC(c2ccc(OCCCO)cc2)=N[C@@]1(CCS(=O)(=O)c1ccccc1)C(=O)N1CCCCC1`, 1.72.
In turn, `CCOC(=O)C[C@H]1[C@H](OC(=O)c2ccccc2-c2ccccc2)[C@@H](NC(=O)c2ccc(-c3ccccc3)cc2)c2cc(OCCCO)ccc2N1C(=O)c1ccc2ccccc2n1` gave a composite z-score of 0.245.
For `CCCCCCc1nc(C2CC2)cc2c1[Si](C(C)C)(C(C)C)OC2` the value was 0.312.
`O=C1C[C@@](C(=O)NCCN2CCOCC2)(c2ccc([N+](=O)[O-])cc2)[C@@H](c2ccc(CO)cc2I)N1C1CCCCC1` displayed a composite z-score of -0.0491.
As for `COC(=O)[C@@]1(Cc2ccc(OC)cc2)[C@H]2c3cc(C(=O)N4CCCC4)n(Cc4c(-c5ccccc5)noc4C)c3C[C@H]2CN1C(=O)c1ccccc1`, the composite z-score is 0.945.
For the compound `CC(C)(C)N1CC=CC23O[C@@H]4C=CCCOC(=O)C4[C@H]2C(=O)N(CCO)[C@@H]3C1=O` (stereo not given in full), the composite z-score was -0.485.
`O=C1O[C@@H](c2ccccc2)[C@@H](c2ccccc2)N2[C@@H](c3ccccc3OCCO)[C@]3(C(=O)Nc4ccc(C#CCCO)cc43)[C@@H](C(=O)N3CCCCCCC3)[C@H]12` had a composite z-score of 4.08.
Turning to `CO[C@]12C=C(Br)[C@@H](C[C@@H]1c1cccc(C)c1)[C@@]1(CO1)C2=O`, the composite z-score is -0.433.
Turning to `O=C1C2C=CC(C(O)c3ccccc3)N(Nc3ccccc3F)C2C(=O)N1c1ccccc1` (stereo not given), the composite z-score came out at 0.23.
The result for `CC[C@H]1C2=C3C(CC[C@H]4C(OCc5ccc(F)cc5C(F)(F)F)OC[C@](C)([C@@H]34)N(C(=O)OC(C)(C)C)C2)C(COC)C1COC` (stereo not given in full) reads -0.214; that for `Cc1ccc(S[C@]2(C(=O)O)CC(=O)N(C3Cc4ccccc4C3)[C@@H]2c2ccc(CO)cc2)cc1`, -0.395.
As to `COc1ccc(NC(=O)O[C@H]2[C@H](OC(=O)Nc3ccccc3)[C@@H](OC(=O)Nc3ccccc3)[C@@H](OC)O[C@@H]2CO)cc1`, the composite z-score worked out at 0.0017.
`CCCC[C@@H]1C[C@H]1[C@@H](NC(=O)Cc1ccccc1)c1ccc(-c2ccccc2)cc1`: the composite z-score came out at 0.698.
For `N#Cc1ccc(NN2C(C(O)c3ccc(F)cc3)C=CC3C(=O)N(c4ccccc4)C(=O)C32)cc1` (stereo not given) the value was 0.945.
The compound `[N-]=[N+]=NCc1ccccc1C[C@]1(C(N)=O)N=C(c2ccc(OCCCO)cc2)O[C@H]1c1ccccc1` showed a composite z-score of 0.363.
Take `COCCCNC(=O)[C@@]1(Cc2ccccc2N=[N+]=[N-])N=C(c2ccc(OCCCO)cc2)O[C@H]1c1ccccc1`: the composite z-score is -0.459.
`CN(C)CCCNC(=O)[C@@H]1c2ccccc2C(=O)N(Cc2ccccc2Cl)[C@H]1c1ccc(CO)cc1` had a composite z-score of -0.34.
The compound `C=C(/C(=C/C[C@H](OC(=O)c1ccncc1)c1ccc(CO)o1)c1cc(C(=O)OC)ccc1OC)C(C)C` had a composite z-score of -0.328.
Turning to `C=CCC(OC(C)=O)[C@@H]1[C@@H](N(Cc2ccc(-c3cccc(C(F)(F)F)c3)o2)C(=O)c2ccc(-c3ccccc3)cc2)c2cc(OCCCO)ccc2N1C(=O)c1ccc2ccccc2n1` (stereo not given in full), the composite z-score turned out to be 0.0257.
With `CCCCN1CC=CC23O[C@@H]4/C=C\CCC(C)OC(=O)C4[C@H]2C(=O)N(C(CO)C(C)C)[C@@H]3C1=O` (stereo not given in full), the composite z-score is -0.271.
For `[N-]=[N+]=Nc1ccccc1[C@H]1OC(c2ccc(OCCCO)cc2)=N[C@@]1(Cc1ccccc1)C(=O)N1CCCCC1` the value was 1.16.
